Experimental findings from article PMC7862700, “An all-to-all approach to the identification of sequence-specific readers for epigenetic DNA modifications on cytosine” are described below.

Common to all, as to experiment: DAPPL (digital affinity profiling via proximity ligation, sequencing); 10 mM Tris-HCl pH 7.5, 50 mM NaCl, 1 mM DTT, 4% glycerol, room temperature, 30 min; GST-TFs on glutathione beads, 16-mer random dsDNA library, 0.1% formaldehyde crosslink after washing; high values mean tight binding
Settings in all cases: protein: recombinant; tags: N-terminal GST; dsDNA, one strand shown

The target of one assay is T1, ERG (Homo sapiens, UniProt P11308 1-479).
T1 sequence: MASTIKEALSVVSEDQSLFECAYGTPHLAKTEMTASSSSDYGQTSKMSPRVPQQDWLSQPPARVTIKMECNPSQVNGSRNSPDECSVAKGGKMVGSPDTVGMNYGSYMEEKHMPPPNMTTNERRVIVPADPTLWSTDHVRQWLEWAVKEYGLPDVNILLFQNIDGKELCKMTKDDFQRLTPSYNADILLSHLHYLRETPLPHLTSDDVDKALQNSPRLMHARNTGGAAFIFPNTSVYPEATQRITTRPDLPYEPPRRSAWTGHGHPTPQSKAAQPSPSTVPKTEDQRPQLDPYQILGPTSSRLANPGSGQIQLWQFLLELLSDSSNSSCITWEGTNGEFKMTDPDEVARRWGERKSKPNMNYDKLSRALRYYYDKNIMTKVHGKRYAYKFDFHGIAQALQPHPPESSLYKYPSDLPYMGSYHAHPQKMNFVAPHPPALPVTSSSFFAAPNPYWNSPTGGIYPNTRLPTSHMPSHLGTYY
In short, it runs like this:
(§1)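 Binding signal is given per hexamer as its read frequency for a factor divided by its frequency in the tag-only sample. GST-fused human transcription factors were expressed in yeast, captured on glutathione beads, barcoded with DNA and pooled with that sample, then incubated with 200 nmole of a 16-mer random double-stranded DNA library in Tris/NaCl/DTT/glycerol buffer for 30 min at room temperature. The pools were then washed, crosslinked, proximity-ligated, amplified by PCR and sequenced on an Illumina NextSeq500.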

For another assay, the target named is ELF1 (Homo sapiens, UniProt P32519 1-619). An outline of the steps:
as §1

A further assay deals with T2, EHF (Homo sapiens, UniProt Q9NZC4 1-300).
T2 sequence: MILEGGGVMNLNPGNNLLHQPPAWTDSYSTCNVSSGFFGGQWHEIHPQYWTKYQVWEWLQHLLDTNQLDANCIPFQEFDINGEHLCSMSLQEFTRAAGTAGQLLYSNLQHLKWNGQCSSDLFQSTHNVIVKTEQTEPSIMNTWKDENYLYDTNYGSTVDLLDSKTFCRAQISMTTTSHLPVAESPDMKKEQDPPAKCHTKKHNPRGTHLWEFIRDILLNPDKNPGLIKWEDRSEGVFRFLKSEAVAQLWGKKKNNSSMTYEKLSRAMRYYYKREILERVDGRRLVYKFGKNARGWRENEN
An outline of the steps:
as §1

The target of another assay is SPIB (Homo sapiens, UniProt Q01892 1-262). In short, it runs like this: as §1
A further assay has as its target T3, SPIC (Homo sapiens, UniProt Q8N5J4 1-248).
T3 sequence: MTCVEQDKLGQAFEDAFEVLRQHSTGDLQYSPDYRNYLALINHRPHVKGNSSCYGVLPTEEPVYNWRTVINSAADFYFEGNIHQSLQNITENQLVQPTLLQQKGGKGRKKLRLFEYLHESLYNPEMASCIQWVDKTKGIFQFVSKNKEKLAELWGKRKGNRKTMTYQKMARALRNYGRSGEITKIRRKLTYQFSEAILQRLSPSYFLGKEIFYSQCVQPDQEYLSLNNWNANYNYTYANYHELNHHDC
An outline of the steps:
as §1

Another assay deals with ELF4 (Homo sapiens, UniProt Q99607 1-663). An outline of the steps: as §1
Another assay has as its target T4, ETV2 (Homo sapiens, UniProt O00321 1-342).
T4 sequence: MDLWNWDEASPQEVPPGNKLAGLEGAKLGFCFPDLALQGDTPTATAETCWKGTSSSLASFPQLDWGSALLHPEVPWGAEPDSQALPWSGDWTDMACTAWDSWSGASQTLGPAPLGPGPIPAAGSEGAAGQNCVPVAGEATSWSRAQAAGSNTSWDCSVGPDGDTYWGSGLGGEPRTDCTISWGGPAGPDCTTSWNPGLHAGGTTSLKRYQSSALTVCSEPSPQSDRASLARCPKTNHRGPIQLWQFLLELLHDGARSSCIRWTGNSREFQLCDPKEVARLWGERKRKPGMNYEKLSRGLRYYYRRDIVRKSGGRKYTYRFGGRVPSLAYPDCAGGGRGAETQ
In short, it runs like this:
as §1

A further assay deals with T5, ELF3 (Homo sapiens, UniProt P78545 1-371).
T5 sequence: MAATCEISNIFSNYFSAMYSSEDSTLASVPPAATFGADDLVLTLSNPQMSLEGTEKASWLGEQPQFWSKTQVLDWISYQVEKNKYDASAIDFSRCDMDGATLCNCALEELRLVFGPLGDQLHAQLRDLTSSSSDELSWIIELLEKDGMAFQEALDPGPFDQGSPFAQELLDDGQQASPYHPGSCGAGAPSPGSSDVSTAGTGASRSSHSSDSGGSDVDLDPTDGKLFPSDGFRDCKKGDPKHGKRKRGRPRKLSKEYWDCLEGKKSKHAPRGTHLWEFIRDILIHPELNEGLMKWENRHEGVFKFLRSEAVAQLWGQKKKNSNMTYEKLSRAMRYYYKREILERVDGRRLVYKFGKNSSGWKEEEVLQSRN
An outline of the steps: as §1

Another assay concerns the target ETV1 (Homo sapiens, UniProt P50549 1-477). An outline of the steps:
as §1

The next assay addresses T6, ERF (Homo sapiens, UniProt P50548 1-548).
T6 sequence: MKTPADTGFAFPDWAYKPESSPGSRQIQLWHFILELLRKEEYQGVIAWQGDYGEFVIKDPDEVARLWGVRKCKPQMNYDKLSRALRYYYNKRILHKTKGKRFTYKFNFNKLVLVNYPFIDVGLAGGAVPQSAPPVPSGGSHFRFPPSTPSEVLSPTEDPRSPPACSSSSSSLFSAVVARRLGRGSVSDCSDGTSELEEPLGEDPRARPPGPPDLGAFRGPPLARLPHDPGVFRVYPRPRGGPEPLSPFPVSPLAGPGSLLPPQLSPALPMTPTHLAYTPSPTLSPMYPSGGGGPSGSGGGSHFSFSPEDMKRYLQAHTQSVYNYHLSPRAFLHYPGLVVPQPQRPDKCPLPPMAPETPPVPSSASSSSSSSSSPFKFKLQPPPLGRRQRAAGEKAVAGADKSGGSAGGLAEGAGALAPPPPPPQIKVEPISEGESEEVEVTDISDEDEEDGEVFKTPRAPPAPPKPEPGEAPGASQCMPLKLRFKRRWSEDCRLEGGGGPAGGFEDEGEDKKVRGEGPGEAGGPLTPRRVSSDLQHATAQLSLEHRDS
In short, it runs like this:
as §1

A further assay concerns the target T7, ETV3L (Homo sapiens, UniProt Q6ZN32 1-361).
T7 sequence: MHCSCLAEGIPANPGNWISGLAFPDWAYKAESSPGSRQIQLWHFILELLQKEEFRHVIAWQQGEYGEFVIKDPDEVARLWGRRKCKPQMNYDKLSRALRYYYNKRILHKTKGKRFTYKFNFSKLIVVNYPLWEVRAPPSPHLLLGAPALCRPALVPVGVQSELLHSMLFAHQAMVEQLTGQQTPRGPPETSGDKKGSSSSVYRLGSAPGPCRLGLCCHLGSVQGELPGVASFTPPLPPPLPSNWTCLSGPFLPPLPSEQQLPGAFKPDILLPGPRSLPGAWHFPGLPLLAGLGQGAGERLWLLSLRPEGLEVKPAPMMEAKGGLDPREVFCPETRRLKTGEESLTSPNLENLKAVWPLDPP
An outline of the steps:
as §1

For the next assay, the target named is T8, ETS2 (Homo sapiens, UniProt P15036 1-469).
T8 sequence: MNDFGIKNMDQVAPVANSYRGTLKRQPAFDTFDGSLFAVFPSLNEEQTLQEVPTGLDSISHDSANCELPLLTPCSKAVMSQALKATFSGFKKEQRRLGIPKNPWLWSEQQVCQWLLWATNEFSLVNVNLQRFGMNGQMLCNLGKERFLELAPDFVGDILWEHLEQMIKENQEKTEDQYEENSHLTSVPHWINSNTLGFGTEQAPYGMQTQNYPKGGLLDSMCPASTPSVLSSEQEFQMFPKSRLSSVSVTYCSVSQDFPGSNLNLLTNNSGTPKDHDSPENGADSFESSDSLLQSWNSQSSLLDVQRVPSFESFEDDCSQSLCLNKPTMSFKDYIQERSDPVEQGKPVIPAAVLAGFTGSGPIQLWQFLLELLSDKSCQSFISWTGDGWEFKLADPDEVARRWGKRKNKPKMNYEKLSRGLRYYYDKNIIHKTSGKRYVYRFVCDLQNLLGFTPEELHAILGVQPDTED
In short, it runs like this:
as §1

Another assay concerns the target T9, SPDEF (Homo sapiens, UniProt O95238 1-335).
T9 sequence: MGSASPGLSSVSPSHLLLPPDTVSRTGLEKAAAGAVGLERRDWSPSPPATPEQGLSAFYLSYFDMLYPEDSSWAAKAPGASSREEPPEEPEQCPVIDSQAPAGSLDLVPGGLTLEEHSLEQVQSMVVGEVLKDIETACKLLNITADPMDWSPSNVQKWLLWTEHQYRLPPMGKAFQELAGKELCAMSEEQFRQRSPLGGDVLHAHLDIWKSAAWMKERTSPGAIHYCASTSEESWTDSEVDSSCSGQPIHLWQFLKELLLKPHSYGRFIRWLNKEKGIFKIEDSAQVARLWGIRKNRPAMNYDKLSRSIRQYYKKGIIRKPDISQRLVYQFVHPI
In short, it runs like this:
as §1

For another assay, the target named is T10, ELF5 (Homo sapiens, UniProt Q9UKW6-2 1-255).
T10 sequence: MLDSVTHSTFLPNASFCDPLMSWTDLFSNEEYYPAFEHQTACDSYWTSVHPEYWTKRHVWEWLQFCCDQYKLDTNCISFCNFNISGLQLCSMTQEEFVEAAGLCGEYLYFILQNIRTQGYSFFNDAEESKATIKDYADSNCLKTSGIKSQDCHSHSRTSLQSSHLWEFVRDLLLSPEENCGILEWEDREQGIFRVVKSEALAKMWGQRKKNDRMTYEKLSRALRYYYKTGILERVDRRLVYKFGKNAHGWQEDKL
In short, it runs like this:
as §1

For the next assay, the target named is T11, ETV3 (Homo sapiens, UniProt P41162-2 1-143).
T11 sequence: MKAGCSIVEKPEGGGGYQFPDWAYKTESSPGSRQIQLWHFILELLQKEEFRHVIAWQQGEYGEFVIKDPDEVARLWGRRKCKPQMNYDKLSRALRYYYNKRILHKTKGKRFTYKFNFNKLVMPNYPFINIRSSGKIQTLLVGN
In short, it runs like this: as §1

Sequence of SPIB (Q01892 whole entry): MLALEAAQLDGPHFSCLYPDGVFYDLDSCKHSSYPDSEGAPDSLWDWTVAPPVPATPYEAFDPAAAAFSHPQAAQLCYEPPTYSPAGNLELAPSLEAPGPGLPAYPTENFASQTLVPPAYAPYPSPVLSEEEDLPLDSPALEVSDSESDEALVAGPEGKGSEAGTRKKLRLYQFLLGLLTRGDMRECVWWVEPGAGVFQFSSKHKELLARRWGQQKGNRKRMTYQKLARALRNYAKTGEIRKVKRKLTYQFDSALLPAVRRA
Sequence of ETV1 (P50549 whole entry): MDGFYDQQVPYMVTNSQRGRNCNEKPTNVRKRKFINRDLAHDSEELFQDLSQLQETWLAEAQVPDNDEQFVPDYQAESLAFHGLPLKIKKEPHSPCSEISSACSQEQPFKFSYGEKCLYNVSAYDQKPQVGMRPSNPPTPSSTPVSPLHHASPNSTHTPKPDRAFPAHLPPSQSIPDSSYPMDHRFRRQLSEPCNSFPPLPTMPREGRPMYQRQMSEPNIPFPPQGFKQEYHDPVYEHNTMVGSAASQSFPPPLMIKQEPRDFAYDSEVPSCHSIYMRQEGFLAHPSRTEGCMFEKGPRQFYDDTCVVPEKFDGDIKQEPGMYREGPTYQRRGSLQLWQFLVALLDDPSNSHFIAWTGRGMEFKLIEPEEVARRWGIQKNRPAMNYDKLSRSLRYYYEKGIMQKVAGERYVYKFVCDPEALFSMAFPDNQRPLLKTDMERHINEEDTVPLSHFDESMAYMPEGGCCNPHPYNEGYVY
Sequence of ELF4 (Q99607 whole entry): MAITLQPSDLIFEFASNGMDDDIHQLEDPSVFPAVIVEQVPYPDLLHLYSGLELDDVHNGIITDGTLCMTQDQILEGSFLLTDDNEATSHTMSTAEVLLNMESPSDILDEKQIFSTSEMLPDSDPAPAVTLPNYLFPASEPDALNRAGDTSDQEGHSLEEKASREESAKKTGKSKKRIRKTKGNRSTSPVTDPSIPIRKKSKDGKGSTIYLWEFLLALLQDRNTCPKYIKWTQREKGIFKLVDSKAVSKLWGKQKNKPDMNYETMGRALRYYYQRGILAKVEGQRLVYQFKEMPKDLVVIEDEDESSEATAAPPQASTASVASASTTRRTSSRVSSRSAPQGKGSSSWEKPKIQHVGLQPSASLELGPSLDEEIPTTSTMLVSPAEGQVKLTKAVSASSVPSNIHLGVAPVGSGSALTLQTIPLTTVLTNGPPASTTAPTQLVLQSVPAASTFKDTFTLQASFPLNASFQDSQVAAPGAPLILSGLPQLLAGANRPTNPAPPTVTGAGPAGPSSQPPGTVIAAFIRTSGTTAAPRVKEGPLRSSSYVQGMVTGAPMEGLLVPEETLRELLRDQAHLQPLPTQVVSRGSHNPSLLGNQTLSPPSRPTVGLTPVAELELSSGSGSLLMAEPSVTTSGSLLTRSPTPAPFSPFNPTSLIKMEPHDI
Sequence of ELF1 (P32519 whole entry): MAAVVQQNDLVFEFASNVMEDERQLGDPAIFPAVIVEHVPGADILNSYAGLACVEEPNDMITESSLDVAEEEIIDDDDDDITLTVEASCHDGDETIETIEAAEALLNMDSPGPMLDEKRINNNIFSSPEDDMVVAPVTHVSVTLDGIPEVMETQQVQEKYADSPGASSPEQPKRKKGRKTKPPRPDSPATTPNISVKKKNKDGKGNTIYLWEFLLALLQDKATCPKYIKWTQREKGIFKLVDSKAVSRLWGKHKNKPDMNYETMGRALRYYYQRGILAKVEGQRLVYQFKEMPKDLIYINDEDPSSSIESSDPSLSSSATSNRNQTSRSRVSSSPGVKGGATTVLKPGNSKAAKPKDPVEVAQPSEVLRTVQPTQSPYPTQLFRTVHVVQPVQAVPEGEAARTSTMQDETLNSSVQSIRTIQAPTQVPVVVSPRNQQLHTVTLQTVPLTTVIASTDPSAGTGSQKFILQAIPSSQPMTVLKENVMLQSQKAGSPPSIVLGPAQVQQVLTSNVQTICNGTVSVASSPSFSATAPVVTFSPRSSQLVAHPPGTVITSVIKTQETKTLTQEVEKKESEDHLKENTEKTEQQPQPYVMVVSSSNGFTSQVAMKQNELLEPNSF

Take GTGTCT: the binding signal is 1.1 fold enrichment (6-mer frequency, TF over GST control) in the assay with ERG; 1.06 fold enrichment (6-mer frequency, TF over GST control) with ELF1; 1.06 fold enrichment (6-mer frequency, TF over GST control) with EHF; 1.03 fold enrichment (6-mer frequency, TF over GST control) with SPIB; 1.16 fold enrichment (6-mer frequency, TF over GST control) in the assay with SPIC; 1.02 fold enrichment (6-mer frequency, TF over GST control) in the assay with ELF4. The binding signal in the assay with ETV2 is 1.15 fold enrichment (6-mer frequency, TF over GST control); with ELF3, 1 fold enrichment (6-mer frequency, TF over GST control); with ETV1 it was 1.09 fold enrichment (6-mer frequency, TF over GST control); with ERF it was 1.06 fold enrichment (6-mer frequency, TF over GST control); in the assay with ETV3L, 1.09 fold enrichment (6-mer frequency, TF over GST control); with ETS2 it was 1.03 fold enrichment (6-mer frequency, TF over GST control). The binding signal was 1.09 fold enrichment (6-mer frequency, TF over GST control) with SPDEF; 1.13 fold enrichment (6-mer frequency, TF over GST control) with ELF5; 1.02 fold enrichment (6-mer frequency, TF over GST control) with ETV3.
